mHTT CaM bind – inhibitors of human mutant huntingtin-calmodulin interaction | P42858 | AlphaScreen His-mHTT/GST-CaM binding, luminescence | inhibition, % at 15 µM | 190,000 tested, 3.6% active | AID 1671202;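 note: 0% = both proteins with DMSO and 100% = one protein alone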
Pf apPOL block – Pf-apPOL DNA polymerase inhibition. Recombinant Pf-apPOL, molecular beacon fluorescence, 1.5 h. inhibition, % at 10 µM. 210,000 tested, 0.25% active
An asterisk follows results filed as active; / = no result given. This is a sample that favours compounds with a hit; in the whole collection about 3.5% have one here. Cut-off read from the data, not from the text of the source: active = inhibition above about 50%; inactive = the rest.

SMILES | mHTT CaM bind | Pf apPOL block
CCCCC[C@@H](C)N1C[C@@H](COCc2ccccc2)Oc2cc(N3CC[C@H](N(C)C)C3)ccc2S1(=O)=O | 100* | -6
COc1ccc(/C=C2/C(=O)N(c3ccc(Cl)c(Cl)c3)N=C2C)cc1Br | 0 | 1
Cc1cc(C)cc(NC(=O)c2cc(S(=O)(=O)NC3CCCC3)ccc2F)c1 | -4 | 33
Cc1ccc(CNC(=O)N2CC3CCCN3c3ccccc32)cc1 (centres undefined) | 57* | -3
O=C(Nc1cccc(Cl)c1)Nc1cccc2cccnc12 | -2 | -5
COc1ccc(NC(=O)c2c(NC(=O)CNCc3ccco3)sc3c2CCC3)cc1 | 11 | -2
O=C1Nc2ccccc2C12Oc1ccccc1C1CC(c3ccccc3)=NN12 (centres undefined) | 100* | -6
CN1C(=O)C(O)(CC(=O)c2ccco2)c2ccccc21 (centres undefined) | -1 | -1
COC(=O)c1ccc(NC(=O)Cc2csc(NC(=O)c3ncccn3)n2)cc1 | 98* | 3
COc1ccc(CCNC(C)=O)cc1 | -6 | 0
COc1ccccc1N=c1oc2c(C)ncc(CO)c2cc1C(N)=O | 0 | -4
O=C1N=C(N2CCOCC2)S/C1=C\C1=Cc2ccccc2OC1 | 45 | /
CCNC(=O)N(C)Cc1ccc(C)s1 | -3 | -4
Fc1cc(F)c(C2SCCN2C(=S)NCCc2ccccc2)c(F)c1 (centres undefined) | 59* | /
CCCN1CCN(c2ncc3c(n2)CCN(Cc2ccc(CC)cc2)C3)CC1 | 16 | -4
CCOC(=O)C1C(=O)C=C(c2ccc(OC)c(OC)c2)CC1c1cccc([N+](=O)[O-])c1 (centres undefined) | 18 | -1
O=C(Nc1ccc(Br)cc1)N1CCOc2ccccc21 | -10 | -7
O=C(C=Cc1ccc(OC(F)(F)F)cc1)NCc1ccco1 | / | -27
CCn1c(NC(=O)c2ccccc2)nc2ccccc21 | 53* | 0
O=C1C(=Cc2ccc(Br)cc2)Oc2c1ccc1c2CN(Cc2cccnc2)CO1 | 83* | -31
O=C(c1ccc2nc(N3C(=O)CCC3=O)sc2c1)N(CCO)c1ccccc1 | 10 | -4
Cc1ccc(C(=O)N2CCC(n3c(-c4ccoc4)nc4cccnc43)C2)cc1F (centres undefined) | 21 | 2
O=C(C[n+]1cc(Br)cc2ccccc21)c1ccccc1 | 60* | 1
C(=Nc1ccc(Nc2ccccc2)cc1)c1ccccc1 | 86* | -1
CCC(=O)N1CCN(c2nc(C3CC3)nc(C)c2Cc2ccccc2F)CC1 | 35 | 2
SMILES | mHTT CaM bind | Pf apPOL block
Cc1ccc(C(O)(c2ccccc2)c2cnc(C(C)C)n2C)cc1 (centres undefined) | 5 | 5
Cc1cc2c(N3CCCC(C(=O)N4CCN(c5ccccc5)CC4)C3)nccc2s1 (centres undefined) | 100* | 0
CCN(CC)CCC(c1ccc(N(C)C)cc1)c1c(OC)cc(OC)c2c(C)cc(=O)oc12 (centres undefined) | 94* | -1
N#CC1=C(N)Oc2n[nH]c(-c3ccc(Br)cc3)c2C1c1cn[nH]c1-c1ccc(F)cc1 (centres undefined) | 59* | 0
Cc1ccc(O)c2nc(/C=C/c3ccccc3N)ccc12 | 53* | 0
O=C(NC1CCCC1)C1CCN(c2cc(N3CCSCC3)ncn2)CC1 | -3 | 1
Cc1nc(SCc2ccccc2)[nH]c(=O)c1CC(=O)O | -7 | -16
O=C(Nc1ccc(-c2nc3ccccc3s2)cc1)c1ccccc1F | 5 | 2
CCC(=O)N1CCc2cc(N3CC(C(=O)NCc4cccc(Cl)c4)CC3=O)ccc21 (centres undefined) | 0 | 0
Cc1ccc(C2=NN(C(=O)CN3CCC(C(N)=O)CC3)C(c3ccc(C)cc3)C2)cc1 (centres undefined) | 57* | -9
Cc1cccc2sc(NC(=O)CN(C)S(=O)(=O)c3ccc(Br)s3)nc12 | 92* | 1
NC(=O)CC12CC3CC(C1)CC(c1ccccc1)(C3)C2 | 4 | -9
CCOc1ccc(C2=Nn3c(nnc3-c3ccccc3Br)SC2)cc1 | 15 | -3
CCc1ccc(S(=O)(=O)Nc2ccccc2OC)cc1 | -25 | 2
COCCC(=O)N1CCc2nc(-c3ccc(F)cc3)ncc2C1 | -8 | 0
O=C(Nc1ncccn1)c1ccc(S(=O)(=O)N2CCOCC2)o1 | -10 | -1
CN1CCC(N2CCN(C3CN(Cc4cn(Cc5cccc(Cl)c5)nn4)S(=O)(=O)C3)CC2)CC1 (centres undefined) | -6 | 0
CC1(C)Oc2ccc(Cl)cc2C2CC(c3ccc(F)cc3)=NN21 (centres undefined) | 50 | -18
Cc1ccc(S(=O)(=O)Nc2cccc3ccc(-n4nc(C)cc4C)nc23)cc1 | 1 | 60*
COc1ccc(N2CC(NC(=O)c3ccccc3[N+](=O)[O-])CC2=O)cc1OC (centres undefined) | -8 | 4
COc1ccc(Cl)cc1NC(=O)Cc1ccccc1 | -14 | -1
COCCNC(=O)c1c[nH]c2ccc(S(=O)(=O)N(C)c3ccc(Cl)cc3)cc2c1=O | 50* | -10
C(=Nc1ccc(N=Nc2ccccc2)cc1)c1ccc2ccccc2c1 | 24 | /
CC(CC(=O)N1CCN(c2cccc(Cl)c2)CC1)c1ccccc1 (centres undefined) | 22 | -16
COc1ccc(N2CCN3c4cc(OC)ccc4CC(C(=O)NC4CC4)C3C2)cc1 (centres undefined) | 27 | -3
SMILES | mHTT CaM bind | Pf apPOL block
O=C(NCCCn1ccnc1)Nc1cccc(Cl)c1 | 89* | 0
Cc1c(C2CCN(C(=O)Cc3ccsc3)CC2)noc1N | 5 | 1
CCOc1cccc2cc(-c3csc(NC(=O)c4ccc([N+](=O)[O-])o4)n3)oc12 | -6 | -4
CN(C)c1ncccc1C(=O)N1CCSCC1 | 0 | -5
CCOc1ccc(CNS(=O)(=O)c2ccc3[nH]c(=O)sc3c2)cc1OC | 0 | 0
O=C(Cn1nc(-n2cccn2)ccc1=O)Nc1nccs1 | -14 | -3
Cn1cc(-c2nc(C(=O)NCc3ccc(F)cc3Cl)cs2)c2cccnc21 | 2 | -4
O=C1c2ccccc2-c2c1cccc2C(=O)N1CCOCC1 | -2 | 3
CCc1cc(-c2[nH]ncc2-c2ccccc2)c(O)cc1OC | 100* | -2
Cc1cccc(C(=O)Nc2nc(C)cc(C)c2-c2noc(C)n2)c1 | -8 | 3
O=c1c2c3c(sc2nc2ccc(NCc4ccco4)nn12)CCCC3 | 79* | -3
Cn1cc(CC(=O)Nc2ccc3cn[nH]c3c2)c2ccccc21 | 12 | 3
O=C(NCc1ccco1)N1CC2CC(NS(=O)(=O)c3cccs3)C1C2 (centres undefined) | 6 | 3
Nc1nc2c(nc(N=Nc3c(O)[nH]c4ccccc34)n2C2OC(CO)C(O)C2O)c(=O)[nH]1 (centres undefined) | 63* | /
COc1ccc(CNC(=O)CCC2N=C3c4ccccc4N=C(SCC(N)=O)N3C2=O)cc1 (centres undefined) | 2 | -3
Cc1ccc(Oc2cc(N3CCN(C(=O)C(C)C)CC3)ncn2)cc1 | -5 | -12
O=C1CSC(=Nc2ccccc2)N1c1ccccc1 | -9 | /
Cc1ccc(CC(=O)N2CCCC2c2nc(-c3cccc(Cl)c3)no2)cc1 (centres undefined) | 61* | -4
Cc1noc(C2CN(C(=O)Nc3ccc(F)cc3)CC23CCOCC3)n1 (centres undefined) | -3 | 1

From PubChem BioAssay
